The supplement of paper PMC10849652
Targets with a hit are over-represented here; the source holds about 7,900 in all. About 0.6% of all pairs of compound and target were hits.

Compound: CCn1c(C(=O)N(C2CC2)C2CC2)cc2c3c(ncn3C)c(Nc3cc(C)n(C)n3)nc21
Test: log2 fold change, soluble protein after heating vs DMSO (PISA); higher = thermal stabilisation; K562 cells, 10 uM, 30 min; active = over 0.2 and 3.5 SD of the protein, either way, in both replicates (recomputed)
In short: (§1)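 Soluble protein was quantified by TMTpro 16plex LC-MS/MS after channel sums were equalised. It was obtained as the supernatant after 21,000xg for 90 min from pooled aliquots of K562 cells (2×10^6 cells/mL, 10 μM compound, 30 min) heated for 3 min across 48°C-58°C and extracted in PBS with 0.5% NP-40 at 4°C. Thermal stability values are relative to control samples and come from duplicates. They are given as log2 fold changes.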

Sequence of UniProt Q16539 (Q16539 whole entry, looked up): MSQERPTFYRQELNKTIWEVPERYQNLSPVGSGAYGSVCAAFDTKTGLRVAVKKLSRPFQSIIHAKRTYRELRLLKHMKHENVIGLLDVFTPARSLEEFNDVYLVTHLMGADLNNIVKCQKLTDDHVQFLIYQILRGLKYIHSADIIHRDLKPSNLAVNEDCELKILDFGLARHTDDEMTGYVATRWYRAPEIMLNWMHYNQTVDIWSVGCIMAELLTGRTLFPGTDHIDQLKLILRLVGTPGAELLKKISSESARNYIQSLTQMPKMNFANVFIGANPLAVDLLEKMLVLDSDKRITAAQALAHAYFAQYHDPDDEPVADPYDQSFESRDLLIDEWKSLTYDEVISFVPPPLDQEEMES
Sequence of UniProt Q9NVC6 (Q9NVC6 whole entry, looked up): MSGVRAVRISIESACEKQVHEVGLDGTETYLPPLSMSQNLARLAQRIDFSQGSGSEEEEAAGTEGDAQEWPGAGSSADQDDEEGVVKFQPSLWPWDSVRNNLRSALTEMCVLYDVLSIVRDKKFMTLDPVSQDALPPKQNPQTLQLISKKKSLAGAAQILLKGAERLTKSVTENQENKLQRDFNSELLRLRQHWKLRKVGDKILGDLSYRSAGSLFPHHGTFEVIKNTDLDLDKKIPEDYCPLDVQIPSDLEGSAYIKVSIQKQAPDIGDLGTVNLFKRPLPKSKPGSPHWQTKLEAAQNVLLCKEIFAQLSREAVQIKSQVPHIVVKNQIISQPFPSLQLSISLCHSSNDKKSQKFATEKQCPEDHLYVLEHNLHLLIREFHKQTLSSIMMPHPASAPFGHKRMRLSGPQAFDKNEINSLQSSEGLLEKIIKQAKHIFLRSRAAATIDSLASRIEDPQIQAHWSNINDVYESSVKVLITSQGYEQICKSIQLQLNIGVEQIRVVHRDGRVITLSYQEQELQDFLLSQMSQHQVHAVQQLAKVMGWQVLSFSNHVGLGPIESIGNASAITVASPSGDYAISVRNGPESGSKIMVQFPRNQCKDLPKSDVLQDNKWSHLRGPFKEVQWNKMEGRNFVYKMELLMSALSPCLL
Sequence of UniProt P43361 (P43361 whole entry, looked up): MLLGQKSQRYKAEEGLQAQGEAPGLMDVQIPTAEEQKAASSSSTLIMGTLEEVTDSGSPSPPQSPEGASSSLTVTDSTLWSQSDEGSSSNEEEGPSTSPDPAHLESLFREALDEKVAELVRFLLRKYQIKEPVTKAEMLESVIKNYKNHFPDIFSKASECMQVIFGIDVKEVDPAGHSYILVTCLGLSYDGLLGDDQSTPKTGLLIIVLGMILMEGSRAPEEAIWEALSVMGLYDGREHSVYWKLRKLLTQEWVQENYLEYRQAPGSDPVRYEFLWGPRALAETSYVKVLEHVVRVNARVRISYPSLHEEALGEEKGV
Sequence of UniProt Q71SY5 (Q71SY5 whole entry, looked up): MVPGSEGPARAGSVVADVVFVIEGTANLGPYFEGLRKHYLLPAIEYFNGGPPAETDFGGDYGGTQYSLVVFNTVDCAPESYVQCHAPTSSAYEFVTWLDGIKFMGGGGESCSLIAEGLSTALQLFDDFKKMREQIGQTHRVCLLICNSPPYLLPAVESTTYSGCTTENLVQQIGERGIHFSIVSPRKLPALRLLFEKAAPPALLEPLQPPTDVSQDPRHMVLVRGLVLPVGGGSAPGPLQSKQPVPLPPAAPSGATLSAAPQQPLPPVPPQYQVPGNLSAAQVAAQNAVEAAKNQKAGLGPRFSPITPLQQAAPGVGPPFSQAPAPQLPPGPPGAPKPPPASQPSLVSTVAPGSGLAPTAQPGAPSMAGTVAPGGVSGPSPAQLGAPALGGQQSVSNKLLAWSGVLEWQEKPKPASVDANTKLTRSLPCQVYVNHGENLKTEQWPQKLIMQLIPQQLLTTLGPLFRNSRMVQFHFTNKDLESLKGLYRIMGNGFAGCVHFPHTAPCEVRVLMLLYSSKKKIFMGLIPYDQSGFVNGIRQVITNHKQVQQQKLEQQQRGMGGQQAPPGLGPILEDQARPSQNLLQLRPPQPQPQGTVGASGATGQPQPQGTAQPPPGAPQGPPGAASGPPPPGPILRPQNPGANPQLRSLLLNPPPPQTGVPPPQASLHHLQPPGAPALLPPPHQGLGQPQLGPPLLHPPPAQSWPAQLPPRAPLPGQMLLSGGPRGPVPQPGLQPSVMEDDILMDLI
Sequence of UniProt Q8NHS3 (Q8NHS3 whole entry, looked up): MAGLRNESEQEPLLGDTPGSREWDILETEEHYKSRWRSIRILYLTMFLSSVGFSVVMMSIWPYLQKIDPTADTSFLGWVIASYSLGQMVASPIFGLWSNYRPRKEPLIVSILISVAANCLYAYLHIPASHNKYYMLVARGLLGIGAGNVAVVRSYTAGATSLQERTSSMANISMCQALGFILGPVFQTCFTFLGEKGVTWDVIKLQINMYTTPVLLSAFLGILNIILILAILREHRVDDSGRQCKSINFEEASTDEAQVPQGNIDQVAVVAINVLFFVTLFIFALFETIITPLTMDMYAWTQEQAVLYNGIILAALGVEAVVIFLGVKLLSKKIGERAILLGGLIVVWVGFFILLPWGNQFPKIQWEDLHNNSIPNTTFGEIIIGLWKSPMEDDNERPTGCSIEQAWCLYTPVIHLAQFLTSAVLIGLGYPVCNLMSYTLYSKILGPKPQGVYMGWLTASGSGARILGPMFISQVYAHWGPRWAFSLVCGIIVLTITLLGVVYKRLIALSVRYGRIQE
Sequence of UniProt A4D2B0 (A4D2B0 whole entry, looked up): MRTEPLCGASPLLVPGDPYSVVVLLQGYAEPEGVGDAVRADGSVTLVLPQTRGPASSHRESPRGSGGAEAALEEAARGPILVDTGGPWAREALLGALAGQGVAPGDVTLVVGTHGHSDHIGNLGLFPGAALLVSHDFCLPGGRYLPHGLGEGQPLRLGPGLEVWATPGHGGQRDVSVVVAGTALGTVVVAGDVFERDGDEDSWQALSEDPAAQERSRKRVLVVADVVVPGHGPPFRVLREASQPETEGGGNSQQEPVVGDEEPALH
Sequence of UniProt Q96PV6 (Q96PV6 whole entry, looked up): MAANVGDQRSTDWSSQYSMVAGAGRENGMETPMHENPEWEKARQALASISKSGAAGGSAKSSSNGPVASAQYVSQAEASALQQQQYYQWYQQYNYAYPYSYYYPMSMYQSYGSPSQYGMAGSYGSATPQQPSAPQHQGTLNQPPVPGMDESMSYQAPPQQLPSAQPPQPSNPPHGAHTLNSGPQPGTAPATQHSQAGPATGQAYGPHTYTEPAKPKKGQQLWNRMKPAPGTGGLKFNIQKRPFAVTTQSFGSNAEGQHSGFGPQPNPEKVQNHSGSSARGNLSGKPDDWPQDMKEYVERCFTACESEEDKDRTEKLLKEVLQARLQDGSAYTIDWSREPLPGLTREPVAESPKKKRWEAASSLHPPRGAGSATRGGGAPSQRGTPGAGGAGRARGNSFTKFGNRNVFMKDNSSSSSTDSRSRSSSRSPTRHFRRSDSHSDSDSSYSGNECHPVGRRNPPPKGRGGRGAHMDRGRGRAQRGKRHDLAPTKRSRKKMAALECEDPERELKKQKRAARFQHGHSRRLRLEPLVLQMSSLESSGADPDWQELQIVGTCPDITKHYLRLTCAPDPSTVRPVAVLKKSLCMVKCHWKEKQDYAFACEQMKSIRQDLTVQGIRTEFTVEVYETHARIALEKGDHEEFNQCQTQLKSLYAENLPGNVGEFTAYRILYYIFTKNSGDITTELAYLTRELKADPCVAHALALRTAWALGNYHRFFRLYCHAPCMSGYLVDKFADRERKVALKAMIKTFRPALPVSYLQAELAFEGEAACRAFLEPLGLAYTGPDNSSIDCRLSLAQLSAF
Sequence of UniProt Q9BQD3 (Q9BQD3 whole entry, looked up): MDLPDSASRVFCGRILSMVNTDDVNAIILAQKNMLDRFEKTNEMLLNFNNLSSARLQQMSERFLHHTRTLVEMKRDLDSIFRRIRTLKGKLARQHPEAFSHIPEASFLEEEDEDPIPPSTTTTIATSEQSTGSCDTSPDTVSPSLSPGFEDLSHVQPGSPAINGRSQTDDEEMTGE
Sequence of UniProt O15066 (O15066 whole entry, looked up): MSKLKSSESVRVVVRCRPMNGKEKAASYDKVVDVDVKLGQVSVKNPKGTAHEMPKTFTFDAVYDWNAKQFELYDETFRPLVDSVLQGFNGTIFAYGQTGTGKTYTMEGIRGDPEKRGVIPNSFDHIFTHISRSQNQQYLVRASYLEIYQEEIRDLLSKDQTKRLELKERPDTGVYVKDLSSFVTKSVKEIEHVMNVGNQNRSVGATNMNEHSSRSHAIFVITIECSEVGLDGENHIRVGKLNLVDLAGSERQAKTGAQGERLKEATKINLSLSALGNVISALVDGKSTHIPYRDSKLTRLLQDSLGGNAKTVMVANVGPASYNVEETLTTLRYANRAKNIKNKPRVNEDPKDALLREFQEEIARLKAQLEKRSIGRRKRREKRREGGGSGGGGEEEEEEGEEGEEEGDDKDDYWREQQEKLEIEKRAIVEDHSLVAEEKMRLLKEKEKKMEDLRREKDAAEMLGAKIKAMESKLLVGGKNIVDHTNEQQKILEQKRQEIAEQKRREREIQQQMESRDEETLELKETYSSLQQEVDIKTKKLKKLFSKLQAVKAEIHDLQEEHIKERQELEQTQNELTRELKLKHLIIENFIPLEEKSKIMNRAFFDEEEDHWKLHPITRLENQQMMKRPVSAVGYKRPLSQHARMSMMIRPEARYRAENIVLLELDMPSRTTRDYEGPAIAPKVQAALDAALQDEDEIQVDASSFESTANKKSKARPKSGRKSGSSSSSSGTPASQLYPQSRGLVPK
Sequence of UniProt Q9H6K1 (Q9H6K1 whole entry, looked up): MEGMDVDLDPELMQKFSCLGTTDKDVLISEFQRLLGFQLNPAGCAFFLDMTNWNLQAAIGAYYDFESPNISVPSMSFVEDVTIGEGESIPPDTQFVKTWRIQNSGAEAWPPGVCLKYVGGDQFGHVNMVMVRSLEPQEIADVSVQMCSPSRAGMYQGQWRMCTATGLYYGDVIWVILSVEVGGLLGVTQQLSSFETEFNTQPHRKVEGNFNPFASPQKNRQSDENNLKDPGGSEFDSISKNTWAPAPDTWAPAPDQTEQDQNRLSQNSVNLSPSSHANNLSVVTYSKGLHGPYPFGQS

log2 fold change, inactive:
MAPK14 (UniProt Q16539) 0.088
ITM2B (UniProt Q9Y287) 0.001
METAP1D (UniProt Q6UB28) -0.039
IL27RA (UniProt Q6UWB1) -0.066
LPGAT1 (UniProt Q92604) -0.128
MED12 isoform 2 (UniProt Q93074) 0.083
KMT2C isoform 3 (UniProt Q8NEZ4) 0.009
LUM (UniProt P51884) 0.2
ITPRID2 (UniProt P28290) 0.078
LRBA, A0A494BZW2 -0.193
IMMP1L (UniProt Q96LU5) -0.031
KIF3B (UniProt O15066) -0.204
MED8 isoform 2 (UniProt Q96G25) 0.009
MFSD8 (UniProt Q8NHS3) 0.001
MED22 (UniProt Q15528) 0.134
MARK2 (UniProt E9PC69) -0.137
ING5 (UniProt Q8WYH8) -0.046
MCM10 (UniProt Q7L590) 0.069
MBLAC1 (UniProt A4D2B0) 0.063
MAGEA8 (UniProt P43361) -0.063
MELK (UniProt Q14680) -0.009
KCNK5 (UniProt O95279) 0.004
MAN2B2 (UniProt Q9Y2E5) 0
LENG8 (UniProt Q96PV6) 0.005
LRFN1 (UniProt Q9P244) 0.07
MASTL (UniProt Q96GX5) -0.048
MCOLN3 (UniProt Q8TDD5) -0.132
IP6K1 (UniProt Q92551) -0.253
MED25 isoform 3 (UniProt Q71SY5) -0.076
KXD1 (UniProt Q9BQD3) -0.033
MED17 (UniProt Q9NVC6) -0.027
MAP4 isoform 5 (UniProt P27816) -0.03
ILRUN (UniProt Q9H6K1) -0.013

Compound: CCn1cc(-c2ccnc3[nH]c(-c4cccc(CN(C)C)c4)cc23)c(-c2ccc(NC(=O)N(C)C)cc2)n1
Test: as above
In short: as §1

log2 fold change, inactive:
MAPK14 (UniProt Q16539) 0.03
MED12 isoform 2 (UniProt Q93074) 0.086
KMT2C isoform 3 (UniProt Q8NEZ4) 0.031
LRBA, A0A494BZW2 -0.039
KIF3B (UniProt O15066) 0.159
MFSD8 (UniProt Q8NHS3) -0.012
MCM10 (UniProt Q7L590) -0.037
MBLAC1 (UniProt A4D2B0) -0.01
MAGEA8 (UniProt P43361) 0.252
KIZ (UniProt Q2M2Z5) -0.202
MELK (UniProt Q14680) -0.114
KCNK5 (UniProt O95279) 0.047
MFSD11 (UniProt O43934) 0.021
LENG8 (UniProt Q96PV6) 0.073
MCOLN3 (UniProt Q8TDD5) 0.027
IP6K1 (UniProt Q92551) 0.028
MED25 isoform 3 (UniProt Q71SY5) -0.203
KXD1 (UniProt Q9BQD3) 0.041
MED17 (UniProt Q9NVC6) 0.08

Compound: CN(C)CC(=O)Nc1ccc2[nH]c(=O)c3ccccc3c2c1
Test: as above
In short: as §1

log2 fold change, inactive:
MAPK14 (UniProt Q16539) 0.052
ITM2B (UniProt Q9Y287) -0.036
METAP1D (UniProt Q6UB28) -0.065
IL27RA (UniProt Q6UWB1) -0.098
LPGAT1 (UniProt Q92604) 0.051
KMT2C isoform 3 (UniProt Q8NEZ4) 0
LUM (UniProt P51884) -0.167
ITPRID2 (UniProt P28290) -0.106
IMMP1L (UniProt Q96LU5) 0.017
KIF3B (UniProt O15066) -0.078
MED8 isoform 2 (UniProt Q96G25) -0.075
MFSD8 (UniProt Q8NHS3) -0.061
MED22 (UniProt Q15528) -0.019
MARK2 (UniProt E9PC69) -0.028
MCM10 (UniProt Q7L590) -0.023
MBLAC1 (UniProt A4D2B0) 0.105
MAGEA8 (UniProt P43361) -0.003
MAP4K4 isoform 6 (UniProt O95819) -0.083
MAN2B2 (UniProt Q9Y2E5) -0.019
MFSD11 (UniProt O43934) 0.017
LENG8 (UniProt Q96PV6) 0.065
LRFN1 (UniProt Q9P244) 0.134
MASTL (UniProt Q96GX5) -0.143
MED25 isoform 3 (UniProt Q71SY5) 0.096
KXD1 (UniProt Q9BQD3) 0.062
MED17 (UniProt Q9NVC6) 0.037
ILRUN (UniProt Q9H6K1) 0.016
